Hit rate of the full screen: of about 190,000 compounds, about 1,300 (0.68%) were called active. This excerpt belongs to a sample that is enriched for actives. A number with no mark means an inactive call. No stated cut-off is given here; in the data, active means inhibition above about 50%; inactive means the rest.

The values below come from PubChem BioAssay AID1220 (Sanford-Burnham Center for Chemical Genomics, 2008).

The target in this assay is Mannose-6-phosphate isomerase (Homo sapiens) (UniProt P34949). Kind of assay: human PMI inhibitors, high substrate, primary screen, biochemical, fluorescence intensity, high mannose 6-phosphate (AID 1220). Conditions: recombinant PMI enzyme, coupled fluorescence intensity; at 20 µM; active compounds read high.
Chain of Mannose-6-phosphate isomerase (Homo sapiens) (P34949 whole entry, looked up): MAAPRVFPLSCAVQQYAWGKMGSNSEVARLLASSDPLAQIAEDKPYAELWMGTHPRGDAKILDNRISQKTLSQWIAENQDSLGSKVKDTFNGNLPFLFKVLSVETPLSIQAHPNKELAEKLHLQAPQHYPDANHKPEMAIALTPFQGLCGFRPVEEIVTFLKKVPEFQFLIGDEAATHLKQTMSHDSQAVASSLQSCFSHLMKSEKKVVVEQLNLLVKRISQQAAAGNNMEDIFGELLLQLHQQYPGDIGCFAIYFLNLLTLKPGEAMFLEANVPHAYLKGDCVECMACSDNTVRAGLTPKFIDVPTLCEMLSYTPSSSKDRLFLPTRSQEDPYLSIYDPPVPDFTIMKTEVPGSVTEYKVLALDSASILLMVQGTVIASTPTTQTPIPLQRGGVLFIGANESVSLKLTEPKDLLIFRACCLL
Broadly, the inhibition is the relative decrease from the control value, in per cent. For `CCCN1C(=O)S/C(=C\c2ccc(N3CCOCC3)cc2C)C1=O`, the inhibition was 9.4%.
As to `COc1ccc2c(c1)C1=NN(/C(C)=C/C(C)=O)C(c3cccc(F)c3)C1CC2` (configuration not stated), the inhibition was 44.9%.
Regarding `O=[N+]([O-])c1cc(Br)c(O)c(C=Nc2ccc(N3CCOCC3)cc2)c1`, the inhibition is 40.2%.
As to `CN1C(=S)SC(N(O)C(=O)Nc2ccccc2)C1(C)C` (configuration not stated), the inhibition was 10.2%.
As to `Cc1ccc(NC(=O)c2ccc(-n3cccn3)nc2)cc1`, the inhibition was 51.4% (active).
For `CCOc1ccccc1N(CC(=O)NC1CCCCC1)C(=O)c1nsc(Cl)c1Cl`, the inhibition is 8.5%.
For `CCCCN(C(=O)NC(=O)Nc1cccc(C)c1C)S(C)(=O)=O`, the inhibition is -3.7%.
For the molecule `O=C(COC(=O)c1ccc(S(=O)(=O)NCc2ccco2)cc1)NCCC1=CCCCC1`, the inhibition was -19.9%.
Regarding `CSc1ccccc1NC(=O)c1onc(C)c1Cl`, the inhibition was -2.4%.
Regarding `CCCNC(=O)Nc1cc(OCC)c(N2CCOCC2)cc1OCC`, the inhibition was 58.7% (active).
The value for `CC1(C)CC(=O)C(/C=N/c2ccccn2)=C(O)C1` was -6.9%; that for `CCOC(=O)c1c2ccc(OCC(=O)N/N=C/c3ccc(Cl)cc3)cc2n2ccccc12` was 48.6%; that for `COc1ccc(C(=O)OCC(=O)c2ccc(C3CCCCC3)cc2)cc1` was 9.2%.
With `CCOC(=O)C1=C(CSc2nccn2C)NC(=O)NC1c1cc(C)ccc1C` (configuration not stated) the figure was -2%; with `O=C1C(=Cc2ccco2)C(=O)c2ccccc21`, -11.7%.
Take `CCCCN(CC)CCNC(=O)CCC(=O)Nc1ccc2nc(N3CCN(C)CC3)cc(C)c2c1`: the inhibition is 58.2% (active).
With `CC(C)N(C(=O)CSc1nnc(CNc2ccc(F)cc2)o1)C(C)C` the figure was 17%; with `O=Cc1ccc(O)c(O)c1`, -5%.
Turning to `Cc1ccc(C)c(NC(=O)c2nc(-c3ccccc3)n(-c3ccccc3)n2)c1`, the inhibition is 16.2%.
The value for `C/C(=N/OCc1ccc(Br)cc1)c1ccccn1` was 1.2%; that for `CCOC(=O)Cc1nnc(-c2ccccc2)o1` was 40.2%; that for `C=CCN(CC=C)C(=S)Nc1ccc(OC)c(OC)c1` was 20.1%.
For `Fc1ccc(-n2nnc(-c3cccnc3)n2)cc1`, the inhibition is -1.8%.
For `Cc1cnc(C(=O)N2CCCC(C(=O)c3ccc(C(C)(C)C)cc3)C2)cn1` (configuration not stated), the inhibition was 5.6%.
The value for `CC1CCN(CCOCCOc2ccc(Cl)cc2Br)CC1` was -7.9%; that for `CC(C)c1nccn1S(=O)(=O)c1cccc([N+](=O)[O-])c1` was -2.8%.
As to `CCS(=O)(=O)N1Cc2ccccc2CC1C(=O)Nc1ncc(C)s1` (configuration not stated), the inhibition is -7.1%.
`CCOC(=O)CCC(NC(=O)CCCCCCCCC(=O)NC(CCC(=O)OCC)C(=O)OCC)C(=O)OCC` (configuration not stated): the inhibition is 6.1%.
With `Cc1ccc(NC(=O)c2cc(C)n(-c3ccccc3)c2C)cc1`, the inhibition was 9.3%.
With `Clc1cccc(CN2COc3c(cc(Cl)c4cccnc34)C2)c1` the figure was 51.8% (active); with `COc1oc(-c2ccccc2C)nc1C(F)(F)F`, 1.8%; with `O=CN1CCN(C(C(=O)NC2CCCCC2)c2cc3c(cc2[N+](=O)[O-])OCO3)CC1` (configuration not stated), 58.3% (active).
With `Cc1ccc2nc(SCC(=O)Nc3cccc(S(=O)(=O)N(C)C)c3)[nH]c2c1` the figure was 10.5%; with `COc1ccc(COc2ccc(C3C(S(=O)(=O)c4ccccc4)CON3C)cc2OC)cc1` (configuration not stated), -2.4%.
Regarding `Cc1cc(=O)n(CCCO)c(O)c1C#N`, the inhibition was 37.6%.
Turning to `COc1ccc([N+](=O)[O-])cc1NC(=O)CC(c1ccccc1)c1ccccc1`, the inhibition is 7.4%.
With `Cc1nn(-c2ccccc2)c2c1C1(C(=O)N(C)c3ccccc31)C(C#N)=C(N)O2` (configuration not stated) the figure was 21.9%.
Take `COc1cc(CC(C#N)(CO)c2nc3ccccc3[nH]2)ccc1OC(F)F` (configuration not stated): the inhibition was 16.3%.
With `CCN1CCc2c(C#N)c(N3CCOCC3)nc(NCc3ccccc3)c2C1` the figure was 19.3%.
With `Cc1ncoc1C(=O)Nc1ccccc1-c1ccccc1`, the inhibition is -4.1%.
Take `COc1ccc(NC(=O)C(c2cc3c(cc2[N+](=O)[O-])OCO3)N2CCN(C=O)CC2)cc1` (configuration not stated): the inhibition was 65.9% (active).
On to `CN1CCN(Cc2c(O)ccc3cc(Br)ccc23)CC1`, for which the inhibition is 64.6% (active).
Take `CN(C)CCNC(=O)C1CC(=O)N(c2ccc(F)c(Cl)c2)C1` (configuration not stated): the inhibition was -1.8%.
In the case of `CC[n+]1c(/C=C/N(C)c2ccccc2)oc2ccc(Cl)cc21`, the inhibition is 51.8% (active).
With `O=[N+]([O-])c1cc(Cl)c2cccnc2c1O`, the inhibition is 47.2%.
Consider `Cc1cc(C)c(C(=O)Nc2ccc(S(=O)(=O)Nc3onc(C)c3C)cc2)c(C)c1`, for which the inhibition is 7.8%.
Turning to `Cc1cccc(C)c1OCC(=O)Nc1nnc(C2CCCO2)s1` (configuration not stated), the inhibition was 53.1% (active).
On to `Cc1ccc(C(=O)N/C(=C/c2ccccc2)C(=O)NCC2CCCO2)cc1` (configuration not stated), for which the inhibition was -4.3%.
With `CCOC(=O)c1cnc2ccc(OCC)cc2c1NCc1ccccc1`, the inhibition is 43.5%.
For `N#CC1=C(N)Oc2cc(O)ccc2C1c1cccs1` (configuration not stated), the inhibition was 10.1%.
`C=CCOc1ccc(C=Nc2ccc(OC)cc2)c(O)c1`: the inhibition is 49%.
`Cc1ccc(NCCC(=O)c2cccs2)cc1Cl`: the inhibition was 18.9%.
`Cc1nn(-c2ccccc2)c(N2CCCC2)c1/C=N/NC(=O)c1ccccc1O`: the inhibition is -2.8%.
With `CC(=O)c1cccc(N/C=C\C(=O)c2ccc(C)cc2)c1`, the inhibition is 1.9%.
With `O=C(CNc1ccc2ccccc2c1)N/N=C/c1ccc([N+](=O)[O-])o1`, the inhibition was 46.2%.
In the case of `CCCS(=O)(=O)c1cn2cccc(N)c2c1S(=O)(=O)CCC`, the inhibition was 4%.
On to `COc1ccc(N=Cc2sc3ccccc3c2Cl)cc1`, for which the inhibition is 1.8%.
On to `CCN(CC)c1cccc(OCC(=O)N(C)CCC#N)c1`, for which the inhibition is 53.3% (active).
Turning to `CCNc1ccc(C(=O)OCC)cc1NC(=O)c1cccc(S(=O)(=O)N(C)c2ccccc2)c1`, the inhibition is 50.1% (active).
The value for `CC1=CC(C)(C)Nc2ccc(OC(=O)CN3C(=O)CCC3=O)cc21` was 12.7%; that for `CN(C)c1cccc2c(/C=N/O)ccc(N(C)C)c12` was 51.7% (active); that for `CCN(CC)c1ccc(/C=N/Nc2ccccc2)c(O)c1` was -21.9%.
